Laboratory results reported in PubChem BioAssay (EPA / NIEHS).
Records with an inconclusive call do not appear. The source made the active and inactive calls. The calls were made as follows, unless noted: active = hit-call score of the fitted dose curve at least 0.9, where 1 is the maximum; inactive = score below 0.9.

Key:
[1] = ATG_PXRE_CIS: Attagene CIS-FACTORIAL HepG2 Assay for human Pregnane X Receptor Element (PXRE) (AID 2282957); conditions: HepG2 Attagene CIS-FACTORIAL PXRE reporter, mRNA; actives raise or lower the signal
How it was run: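 HepG2 cells transiently transfected with cis-element-driven multiplexed reporter units; after 24 h chemical exposure, reporter mRNA measured by RT-PCR, 6-FAM labelling, HpaI digestion and capillary electrophoresis. Bidirectional fitting relative to DMSO.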

[2] = ATG_RORE_CIS: Attagene CIS-FACTORIAL HepG2 Assay for human RAR-related Orphan Receptor Element (RORE) (AID 2282959); conditions: HepG2 Attagene cis-factorial RORE reporter, mRNA; actives raise or lower the signal
How it was run: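 Transient MRTU transfection of human HepG2 liver cells (FuGene 6); 24 h compound exposure; TriZol RNA, oligo(dT) RT, PCR, FAM labeling, HpaI cut, CE fragment analysis. DMSO = negative control/baseline.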

[3] = ATG_Sox_CIS: Attagene CIS-FACTORIAL HepG2 Assay for human SRY-box transcription factor (SOX) (AID 2282960); conditions: HepG2 Attagene cis-factorial SOX reporter, mRNA; actives raise or lower the signal
How it was run: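 Endogenous factor activity in human liver HepG2 cells carrying transfected cis-regulated reporter units. RNA taken 24 h post-dose, reverse-transcribed, PCR-amplified and sized by capillary electrophoresis. Gain or loss of signal fitted relative to DMSO.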

[4] = biological target: Transcription factor Sp1 (Homo sapiens) (UniProt P08047); test: ATG_Sp1_CIS: Attagene CIS-FACTORIAL HepG2 Assay for human Specificity Protein 1 (Sp1) (AID 2282961); conditions: HepG2 Sp1 cis-reporter transcription, actives raise or lower the signal
Chain of Transcription factor Sp1 (Homo sapiens) (P08047 whole entry, looked up): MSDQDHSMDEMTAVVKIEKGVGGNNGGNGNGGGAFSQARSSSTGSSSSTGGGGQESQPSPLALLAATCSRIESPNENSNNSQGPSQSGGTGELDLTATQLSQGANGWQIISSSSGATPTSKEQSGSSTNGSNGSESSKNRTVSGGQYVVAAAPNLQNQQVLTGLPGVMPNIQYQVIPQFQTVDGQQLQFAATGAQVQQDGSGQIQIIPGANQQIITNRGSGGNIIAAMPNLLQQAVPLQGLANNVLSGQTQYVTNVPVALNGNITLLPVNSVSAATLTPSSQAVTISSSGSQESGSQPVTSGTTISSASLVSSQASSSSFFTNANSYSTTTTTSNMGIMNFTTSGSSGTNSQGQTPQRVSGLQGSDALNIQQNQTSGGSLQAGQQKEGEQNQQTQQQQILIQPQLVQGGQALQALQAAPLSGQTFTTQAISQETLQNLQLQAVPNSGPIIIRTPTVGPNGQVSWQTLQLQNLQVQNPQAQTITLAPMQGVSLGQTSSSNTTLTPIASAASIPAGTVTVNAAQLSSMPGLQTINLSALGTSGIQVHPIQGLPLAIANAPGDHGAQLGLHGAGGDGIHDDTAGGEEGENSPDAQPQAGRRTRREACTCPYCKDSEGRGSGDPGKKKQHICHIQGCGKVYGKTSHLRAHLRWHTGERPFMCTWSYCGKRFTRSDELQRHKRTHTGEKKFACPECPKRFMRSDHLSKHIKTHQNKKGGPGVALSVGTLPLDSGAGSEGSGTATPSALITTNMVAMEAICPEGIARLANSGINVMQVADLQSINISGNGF
How it was run: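 Transient MRTU-transfected HepG2, 24 h compound exposure. Total RNA → oligo(dT) RT → PCR of reporter → 6-FAM primer extension → HpaI digest → CE. Endpoint fitted both directions vs DMSO.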

[5] = ATG_SREBP_CIS: Attagene CIS-FACTORIAL HepG2 Assay for human Sterol Regulatory Element Binding (SREBP) (AID 2282962); conditions: HepG2 Attagene cis-factorial SREBP reporter, mRNA; actives raise or lower the signal
How it was run: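 mRNA induction of transfected cis-promoter reporters in HepG2 cells, 24 h post-dose. Detection: RT-PCR with 6-FAM-labelled products, HpaI digest, capillary electrophoresis. DMSO served as negative control and baseline.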

[6] = biological target: Signal transducer and activator of transcription 3 (Homo sapiens) (UniProt P40763); test: ATG_STAT3_CIS: Attagene CIS-FACTORIAL HepG2 Assay for human Signal Transducer and Activator of Transcription 3 (STAT3) (AID 2282963); conditions: HepG2, Attagene cis-factorial STAT3 reporter transcription; actives raise or lower the signal
Chain of Signal transducer and activator of transcription 3 (Homo sapiens) (P40763 whole entry, looked up): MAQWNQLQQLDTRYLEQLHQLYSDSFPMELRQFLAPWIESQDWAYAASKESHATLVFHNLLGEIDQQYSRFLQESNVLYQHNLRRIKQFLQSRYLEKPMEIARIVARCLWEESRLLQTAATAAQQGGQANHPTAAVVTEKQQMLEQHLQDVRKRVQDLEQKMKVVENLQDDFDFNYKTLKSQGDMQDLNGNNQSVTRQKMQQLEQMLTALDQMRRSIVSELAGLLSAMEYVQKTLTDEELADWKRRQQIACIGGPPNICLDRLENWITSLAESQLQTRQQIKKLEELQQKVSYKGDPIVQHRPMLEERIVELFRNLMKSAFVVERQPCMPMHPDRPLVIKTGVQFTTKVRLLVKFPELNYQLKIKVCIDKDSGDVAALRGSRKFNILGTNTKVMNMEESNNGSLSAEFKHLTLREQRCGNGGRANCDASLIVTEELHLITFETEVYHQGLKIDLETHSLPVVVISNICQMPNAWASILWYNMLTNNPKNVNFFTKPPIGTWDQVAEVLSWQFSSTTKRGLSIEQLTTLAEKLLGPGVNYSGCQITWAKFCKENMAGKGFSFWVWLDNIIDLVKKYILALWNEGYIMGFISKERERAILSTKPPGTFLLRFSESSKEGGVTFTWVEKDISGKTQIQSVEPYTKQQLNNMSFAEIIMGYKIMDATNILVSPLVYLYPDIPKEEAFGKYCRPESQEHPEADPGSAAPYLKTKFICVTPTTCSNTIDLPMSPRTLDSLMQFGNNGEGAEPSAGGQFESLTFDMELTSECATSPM
How it was run: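 HepG2 cells transiently transfected with cis-element-driven multiple reporter transcription units; after 24 h chemical exposure, reporter mRNA measured by RT-PCR, 6-FAM primer-extension labelling, HpaI digestion and capillary electrophoresis. Bidirectional fitting versus DMSO baseline.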

[7] = ATG_TA_CIS: Attagene CIS-FACTORIAL HepG2 Assay for human TA Basal Promoter (AID 2282964); conditions: HepG2 Attagene CIS-factorial TA basal promoter reporter; actives raise or lower the signal
How it was run: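 Transient MRTU transfection of HepG2 preceded 24 h compound exposure. Reporter mRNA levels were then read by RT-PCR with capillary electrophoresis, and this background-control endpoint was fitted bidirectionally to DMSO.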

[8] = ATG_TCF_b_cat_CIS: Attagene CIS-FACTORIAL HepG2 Assay for human T-Cell-Factor with beta-catenin (TCF/b-cat) (AID 2282965); conditions: HepG2 TCF/beta-catenin cis-reporter transcription, actives raise or lower the signal
How it was run: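 HepG2 cells transiently transfected with multiple cis-promoter-regulated reporter transcription units, so endogenous transcription factor activity is measured. Reporter mRNA read 24 hours after dosing by RT-PCR, fluorescent labelling and capillary electrophoresis; bidirectional fitting against DMSO.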

[9] = ATG_TAL_CIS: Attagene CIS-FACTORIAL HepG2 Assay for human TAL Basal Promoter (AID 2282966); conditions: HepG2 Attagene cis-factorial TAL promoter reporter; actives raise or lower the signal;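 also: background control endpoint measuring basal TAL promoter reporter mRNA not a specific factor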
How it was run: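 HepG2 cells transiently transfected with multiplexed cis-promoter reporter units, dosed 24 h. Reporter mRNA quantified by RT-PCR, 6-FAM labelling, HpaI digestion and capillary electrophoresis; TAL basal promoter serves as background control, fitted bidirectionally versus DMSO.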

[10] = ATG_TGFb_CIS: Attagene CIS-FACTORIAL HepG2 Assay for human Transforming Growth Factor (TGF) (AID 2282967); conditions: HepG2 Attagene CIS TGFb reporter, mRNA transcription; actives raise or lower the signal
How it was run: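 After a 24-hour incubation with compound, transfected HepG2 cells were lysed for RNA; reporter cDNA was amplified, fluorescently end-labeled and separated by CE. DMSO served as baseline for bidirectional fits.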

[11] = ATG_VDRE_CIS: Attagene CIS-FACTORIAL HepG2 Assay for human Vitamin D Receptor Element (VDRE) (AID 2282968); conditions: HepG2 VDRE cis-reporter transcription, actives raise or lower the signal
How it was run: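 HepG2 cells transiently transfected with cis-element reporter units, dosed 24 h; reporter mRNA measured by RT-PCR, 6-FAM labeling, HpaI digestion and capillary electrophoresis. Activity fitted bidirectionally against DMSO baseline.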

[12] = biological target: Nuclear receptor subfamily 1 group I member 3 (Homo sapiens) (UniProt Q14994); test: ATG_CAR_TRANS: Attagene TRANS-FACTORIAL HepG2 Assay for human Constitutive Androstane Receptor (CAR) (AID 2282969; active = hit-call score of the fitted dose curve at least 0.9, where 1 is the maximum;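 also: activators raise reporter mRNA above DMSO so AC50 marks induction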); conditions: HepG2 Attagene TRANS-FACTORIAL CAR reporter
Chain of Nuclear receptor subfamily 1 group I member 3 (Homo sapiens) (Q14994 whole entry, looked up, the tested form may be a part): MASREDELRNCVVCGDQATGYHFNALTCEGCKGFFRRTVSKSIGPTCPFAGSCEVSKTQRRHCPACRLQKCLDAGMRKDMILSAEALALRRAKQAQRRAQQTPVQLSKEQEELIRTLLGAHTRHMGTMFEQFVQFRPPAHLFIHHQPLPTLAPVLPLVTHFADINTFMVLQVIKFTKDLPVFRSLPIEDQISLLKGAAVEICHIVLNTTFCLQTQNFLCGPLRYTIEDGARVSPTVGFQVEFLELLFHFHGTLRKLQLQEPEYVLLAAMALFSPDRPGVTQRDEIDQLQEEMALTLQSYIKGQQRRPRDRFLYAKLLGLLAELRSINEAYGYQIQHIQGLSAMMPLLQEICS
How it was run: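 HepG2 cells transiently transfected with multiplexed GAL4-UAS reporter units expressing chimeric NR-Gal4 proteins; compound exposure 24 h. Reporter mRNA measured by RT-PCR, 6-FAM labelling, HpaI digestion and capillary electrophoresis; gain-of-signal fitted against DMSO baseline.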

[13] = biological target: Steroid hormone receptor ERR1 (Homo sapiens) (UniProt P11474); test: ATG_ERRa_TRANS: Attagene TRANS-FACTORIAL HepG2 Assay for human Estrogen-Related Receptor alpha (ERRa) (AID 2282971; active = hit-call score of the fitted dose curve at least 0.9, where 1 is the maximum); conditions: HepG2 Attagene TRANS reporter, ERRa transactivation
Chain of Steroid hormone receptor ERR1 (Homo sapiens) (P11474 whole entry, looked up, the tested form may be a part): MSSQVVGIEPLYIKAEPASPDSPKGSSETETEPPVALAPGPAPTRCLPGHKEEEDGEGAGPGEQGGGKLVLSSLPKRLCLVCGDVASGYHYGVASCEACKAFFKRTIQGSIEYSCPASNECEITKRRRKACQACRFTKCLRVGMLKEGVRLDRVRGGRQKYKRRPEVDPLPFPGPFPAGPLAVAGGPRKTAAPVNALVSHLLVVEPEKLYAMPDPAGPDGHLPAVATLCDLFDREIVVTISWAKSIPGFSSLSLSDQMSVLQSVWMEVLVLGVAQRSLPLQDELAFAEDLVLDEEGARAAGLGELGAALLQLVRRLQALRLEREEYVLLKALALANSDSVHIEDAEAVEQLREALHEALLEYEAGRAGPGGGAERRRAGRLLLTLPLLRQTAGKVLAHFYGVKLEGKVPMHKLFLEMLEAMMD
How it was run: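 HepG2 cells transiently transfected with GAL4-UAS reporter units and chimeric NR-Gal4 constructs; after 24 hour compound incubation, reporter mRNA quantified by RT-PCR, fluorescent labelling and capillary electrophoresis, gain of signal versus DMSO.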

[14] = biological target: X-box-binding protein 1 (Homo sapiens) (UniProt P17861); test: ATG_Xbp1_CIS: Attagene CIS-FACTORIAL HepG2 Assay for human X-box Binding Protein 1 (XBP1) (AID 2282972); conditions: HepG2 XBP1 cis-element reporter, Attagene multiplex; actives raise or lower the signal
Chain of X-box-binding protein 1 (Homo sapiens) (P17861 whole entry, looked up, the tested form may be a part): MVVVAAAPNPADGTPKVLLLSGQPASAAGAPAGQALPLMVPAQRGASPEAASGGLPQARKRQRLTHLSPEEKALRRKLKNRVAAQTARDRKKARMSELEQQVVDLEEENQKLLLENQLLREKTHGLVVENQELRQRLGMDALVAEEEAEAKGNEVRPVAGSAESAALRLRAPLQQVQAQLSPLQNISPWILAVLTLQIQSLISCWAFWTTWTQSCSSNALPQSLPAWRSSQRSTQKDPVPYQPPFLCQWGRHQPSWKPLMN
How it was run: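 Fluorescence-labelled cDNA fragments from reporter transcripts, separated by capillary electrophoresis, give the signal. Source: HepG2 cells transfected with promoter-driven reporter units, harvested 24 h post-dose. DMSO served as reference for bidirectional curve fitting.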

[15] = ATG_M_19_TRANS: Attagene TRANS-FACTORIAL HepG2 Assay for M19 Transcription Factor (Internal Marker) (AID 2282974; active = hit-call score of the fitted dose curve at least 0.9, where 1 is the maximum); conditions: HepG2 Attagene TRANS-FACTORIAL M19 internal marker reporter
How it was run: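 Fluorescence of 6-FAM-labelled reporter cDNA fragments, separated by capillary electrophoresis, served as the readout. These derived from HepG2 cells carrying transfected GAL4-UAS reporter units after 24 h dosing, with DMSO as negative control.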

[16] = ATG_GAL4_TRANS: Attagene TRANS-FACTORIAL HepG2 Assay for GAL4 (Internal Marker) (AID 2282976; active = hit-call score of the fitted dose curve at least 0.9, where 1 is the maximum); conditions: HepG2 Attagene TRANS GAL4 internal marker reporter
How it was run: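 Background-control readout: GAL4-UAS reporter transcript in transiently transfected HepG2 cells after 24 h compound exposure. Measured by RT-PCR, 6-FAM primer extension, HpaI digest and capillary electrophoresis; gain-of-signal fit versus DMSO.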

[17] = biological target: Estrogen receptor (Homo sapiens) (UniProt P03372); test: ATG_ERa_TRANS: Attagene TRANS-FACTORIAL HepG2 Assay for human Estrogen Receptor alpha (ERa) (AID 2282970; active = hit-call score of the fitted dose curve at least 0.9, where 1 is the maximum); conditions: HepG2 Attagene TRANS ERa GAL4 reporter, mRNA
Chain of Estrogen receptor (Homo sapiens) (P03372 whole entry, looked up, the tested form may be a part): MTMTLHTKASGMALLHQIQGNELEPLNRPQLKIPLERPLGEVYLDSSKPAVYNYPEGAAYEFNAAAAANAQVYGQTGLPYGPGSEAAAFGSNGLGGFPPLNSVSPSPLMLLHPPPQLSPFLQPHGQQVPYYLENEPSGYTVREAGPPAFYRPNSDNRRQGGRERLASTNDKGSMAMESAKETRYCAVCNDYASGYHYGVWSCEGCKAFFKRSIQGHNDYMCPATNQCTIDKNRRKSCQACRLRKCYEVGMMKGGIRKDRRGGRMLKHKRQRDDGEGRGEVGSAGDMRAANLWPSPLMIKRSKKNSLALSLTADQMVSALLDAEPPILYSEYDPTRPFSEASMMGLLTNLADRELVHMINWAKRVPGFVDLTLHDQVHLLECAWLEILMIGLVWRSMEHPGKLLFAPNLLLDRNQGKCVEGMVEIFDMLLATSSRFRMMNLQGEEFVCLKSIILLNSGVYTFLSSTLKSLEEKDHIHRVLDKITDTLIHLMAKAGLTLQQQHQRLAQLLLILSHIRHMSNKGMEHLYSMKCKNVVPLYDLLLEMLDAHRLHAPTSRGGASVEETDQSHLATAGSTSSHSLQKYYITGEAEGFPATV
How it was run: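 HepG2 cells transiently transfected with multiplexed GAL4-UAS reporter units read out chimeric NR-Gal4 activity. After 24 h compound exposure, reporter mRNA was quantified by RT-PCR, 6-FAM labeling, HpaI digestion and capillary electrophoresis, relative to DMSO.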

[18] = biological target: Glucocorticoid receptor (Homo sapiens) (UniProt P04150); test: ATG_GR_TRANS: Attagene TRANS-FACTORIAL HepG2 Assay for human Glucocorticoid Receptor (GR) (AID 2282978; active = hit-call score of the fitted dose curve at least 0.9, where 1 is the maximum;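 also: activators score as hits since higher reporter transcript over DMSO is fitted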); conditions: HepG2 Attagene TRANS GR reporter, mRNA transcription
Chain of Glucocorticoid receptor (Homo sapiens) (P04150 whole entry, looked up, the tested form may be a part): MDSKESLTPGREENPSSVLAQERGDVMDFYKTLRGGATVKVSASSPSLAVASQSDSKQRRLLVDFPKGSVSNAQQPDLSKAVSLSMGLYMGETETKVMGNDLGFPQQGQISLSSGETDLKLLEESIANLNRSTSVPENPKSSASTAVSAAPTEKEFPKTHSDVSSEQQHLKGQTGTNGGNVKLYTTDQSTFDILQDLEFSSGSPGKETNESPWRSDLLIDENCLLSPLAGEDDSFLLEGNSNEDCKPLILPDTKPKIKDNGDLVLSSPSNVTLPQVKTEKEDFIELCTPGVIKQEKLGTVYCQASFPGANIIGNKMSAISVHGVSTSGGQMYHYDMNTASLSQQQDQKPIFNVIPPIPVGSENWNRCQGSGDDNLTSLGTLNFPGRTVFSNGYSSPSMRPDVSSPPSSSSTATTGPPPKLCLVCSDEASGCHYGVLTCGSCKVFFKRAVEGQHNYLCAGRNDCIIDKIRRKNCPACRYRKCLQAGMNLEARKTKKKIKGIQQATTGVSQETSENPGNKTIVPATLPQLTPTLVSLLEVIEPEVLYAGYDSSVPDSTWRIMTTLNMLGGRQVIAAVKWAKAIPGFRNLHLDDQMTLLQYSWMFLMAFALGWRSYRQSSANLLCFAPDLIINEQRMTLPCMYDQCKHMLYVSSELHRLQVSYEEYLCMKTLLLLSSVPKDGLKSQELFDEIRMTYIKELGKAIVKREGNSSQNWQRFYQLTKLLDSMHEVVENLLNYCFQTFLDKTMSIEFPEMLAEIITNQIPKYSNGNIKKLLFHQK
How it was run: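 Fluorescent capillary-electrophoresis quantitation of reporter mRNA is the readout, taken 24 h after dosing human HepG2 cells carrying transiently transfected GAL4-UAS reporter units activated by chimeric NR-GAL4 fusions; activity scored as induction over DMSO.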

[19] = ATG_PPRE_CIS: Attagene CIS-FACTORIAL HepG2 Assay for human Peroxisome Proliferator-activated Response Element (PPRE) (AID 2282958); conditions: HepG2 PPRE cis-element reporter, Attagene transcription factor profiling; actives raise or lower the signal
How it was run: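 HepG2, transient MRTU transfection (cis promoter elements, endogenous TFs). 24 h dosing. RNA → oligo(dT) RT → PCR → 6-FAM primer extension → HpaI digest → CE. Bidirectional fit vs DMSO.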

Measured: outcome

CCC(C)c1nccnc1OC (centres undefined)
not listed: [17] | [18] | [19]
inactive: all other assays above

O=C(F)C(F)(F)C(F)(F)C(F)(F)C(F)F
not listed: [12] | [19]
inactive: all other assays above

CC(C)(C)C1CCCCC1O (centres undefined)
not listed: [13] | [18] | [19]
inactive: all other assays above

FC(F)(F)C(F)(F)C(F)(F)C(F)(F)I
not listed: [4] | [12] | [16] | [18]
inactive: all other assays above
